An excerpt weighted towards active compounds, which were near 32% of everything screened.
CYP2C9 inhib: inhibitors of human CYP2C9. P11712. CYP2C9 Supersomes, luciferin-H conversion, luminescence. inhibition, % at 5 µM. actives 20% (n = 96,000);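 active = blocking of liver enzyme CYP2C9 beyond about 50% at 5 µM, limit read from the data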
CYP2C19 inhib: inhibitors of human CYP2C19; actives 21% (n = 96,000); P33261; CYP2C19 Supersomes, luciferin-H EGE luminescence, 30 min; inhibition, % at 5 µM;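 active = CYP2C19 inhibition above a set limit at 5 µM in the primary screen, cut at about 50% in these data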;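 note: plate controls were negative control wells for no effect and 2.5 mM tranylcypromine positive control for full effect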
Target sequence (P33261 whole entry, looked up): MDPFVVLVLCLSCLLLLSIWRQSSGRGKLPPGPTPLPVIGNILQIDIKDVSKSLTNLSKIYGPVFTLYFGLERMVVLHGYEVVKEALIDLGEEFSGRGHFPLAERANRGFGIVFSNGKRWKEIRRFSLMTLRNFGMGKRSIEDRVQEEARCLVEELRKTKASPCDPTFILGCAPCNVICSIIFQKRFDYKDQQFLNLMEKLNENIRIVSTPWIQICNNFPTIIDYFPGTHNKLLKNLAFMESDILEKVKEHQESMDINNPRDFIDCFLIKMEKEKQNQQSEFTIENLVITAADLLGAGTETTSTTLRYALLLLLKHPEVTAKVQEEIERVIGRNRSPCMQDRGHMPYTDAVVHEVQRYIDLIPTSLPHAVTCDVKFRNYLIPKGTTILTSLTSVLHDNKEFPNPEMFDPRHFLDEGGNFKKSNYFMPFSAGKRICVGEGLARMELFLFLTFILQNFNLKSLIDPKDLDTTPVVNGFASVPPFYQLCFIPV
PostGolgi ctrl: growth of the yeast control strain, post-Golgi counter-screen; AID 738; actives 5% (n = 98,000); efflux-deficient yeast background strain, growth absorbance A615, 16 h; inhibition, % at 10 µM
CYP2C19 act: cytochrome P450 2C19 (human) activation | AID 1025 | P33261 | activation factor at 5 µM | 96,000 tested, under 10 active | recombinant CYP2C19, luciferin-H EGE luminescence; active compounds read high; 0 = fully inhibited enzyme, 1 = untreated enzyme;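 active = activation factor of at least 2 at 5 µM in the primary screen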;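 note: 0 = wells with 2.5 mM tranylcypromine and 1 = vehicle-only wells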
PostGolgi yeast: growth inhibition of a yeast mutant, post-Golgi transport screen; post-Golgi transport phenotypic cell assay; inhibition, % at 10 µM; actives 0.9% (n = 98,000); AID 739;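 note: yeast cells grown in 1536-well plates; yeast grown about 18 h at 30C before absorbance read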
CYP2C9 activ: activators of human CYP2C9. P11712. recombinant CYP2C9, luciferin-H conversion, luminescence; active compounds read high; factor 1 = untreated enzyme, 0 = blocked. activation factor at 5 µM. actives 1.4% (n = 96,000). AID 1024;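 active = activation factor of 2 or more for CYP2C9 at a 5 µM dose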;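 note: 0 = sulfaphenazole-blocked wells and 1 = vehicle-only wells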
Active calls of the source: *; nt = no result shown. Cut-off read from the data, not from the text of the source, unless noted: active = inhibition above about 30%; inactive = the rest.

SMILES	CYP2C9 inhib	CYP2C19 inhib	PostGolgi ctrl	CYP2C19 act	PostGolgi yeast	CYP2C9 activ
CCN(CC)CCCNC(=O)C1c2ccccc2C(=O)N(C)C1c1ccc(OC)cc1 (stereo not given)	-2	-8	6	1.1	-11	1
Cn1c(-c2cc(Br)ccc2O)n[nH]c1=S	8	23	0	0.8	-6	0.9
O=C(C1CCCN(S(=O)(=O)c2cnc[nH]2)C1)N1CCN(Cc2ccccc2)CC1 (stereo not given)	4	1	-7	1	5	1
CC(C)OC(=O)C1C(=O)CC(C)(O)C(C(=O)OC(C)C)C1c1ccc(F)cc1 (stereo not given)	26	77*	10	0.2	-3	0.7
O=C(Cn1cc2c(n1)CCCC2)N1CCCc2ccccc21	35	28	2	0.7	3	0.6
Cc1ccccc1NC(=O)CSc1nc(N2CCCCC2)nc(N2CCCCC2)n1	14	13	5	0.9	17	0.9
COCCOC(=O)C1=C(C)NC2=C(C(=O)CCC2)C1c1cc2c(cc1Br)OCO2 (stereo not given)	79*	96*	6	0	0	0.2
COc1cc2c(cc1OC)C(c1cccnc1)CC(=O)N2 (stereo not given)	7	-4	5	1	2	0.9
O=C(COc1ccc(Br)cc1CO)Nc1ccc(F)cc1	88*	99*	13	0	-4	0.1
CCOC(=O)c1sc(NS(=O)(=O)c2ccc(NC(C)=O)cc2)nc1C	45	15	-3	0.8	3	0.6
O=C1/C(=C/c2cccnc2)Oc2cc(OS(=O)(=O)c3ccccc3)ccc21	56*	35	5	0.7	6	0.4
O=[N+]([O-])c1cccc(-c2nc(-c3ccncc3)no2)c1	53*	95*	-4	0.1	2	0.5
COC(=O)c1ccc(NCCc2csc(-c3ccc(C)cc3)n2)c([N+](=O)[O-])c1	60*	52*	-4	0.5	12	0.4
CCC(C)(C)n1nnnc1C(c1ccc2ncccc2c1)N1CCN2CCCC2C1 (stereo not given)	3	59*	5	0.4	11	1
Cc1onc(-c2ccccc2)c1C(=O)Nc1nnc(COc2ccc(Cl)cc2)s1	98*	54*	24	0.5	-17	0
NC(=O)C(c1ccc(Cl)cc1)c1ncc(C(F)(F)F)cc1Cl (stereo not given)	10	73*	-1	0.3	20	0.9
O=C(O)CCC(=O)N1CCN(c2nc(-c3ccccc3Cl)c3cc(Br)ccc3n2)CC1	-4	22	8	0.8	17	1
COCCn1nnnc1C(c1ccc(OC)cc1OC)N1CCN(c2ccccc2F)CC1 (stereo not given)	19	30	6	0.7	-3	0.8
Cc1ccnc(NCn2nnc3ccccc32)c1	-3	-6	8	1.1	-19	1
N#Cc1c2c(c(NCc3cccnc3)n3c1nc1ccccc13)CCC2	34	-3	12	1	0	0.7
COC(=O)c1ccccc1S(=O)(=O)N(CCCO)Cc1cc2c(C)ccc(C)c2[nH]c1=O	84*	54*	36*	0.5	10	0.2
Cc1ccc(CC2CC(=O)N(c3ccc(Cl)cn3)C2=O)cc1 (stereo not given)	39	58*	10	0.4	-4	0.6
Cc1cccc(C(=O)N2CCCCCC2)c1	30	52*	-8	0.5	-2	0.7
CCOC(=O)COn1c(=O)c(=O)n(OC)c2ccccc21	-2	-20	9	1.2	-7	1
O=C(CCNS(=O)(=O)c1cccc2nsnc12)NC1CCCc2ccccc21 (stereo not given)	-34	32	7	0.7	14	1.3
SMILES	CYP2C9 inhib	CYP2C19 inhib	PostGolgi ctrl	CYP2C19 act	PostGolgi yeast	CYP2C9 activ
Cc1[nH]nc2nc3c(c(OC(=O)c4ccccc4)c12)c(=O)n(C)c(=O)n3C	34	-16	13	1.2	6	0.7
O=C(N1CCOCC1)N1CCN(Cc2ccccc2)CC1	-10	82*	3	0.2	-2	1.1
O=C(CN(C1CCCCC1)S(=O)(=O)c1ccc(F)cc1)NCc1ccncc1	83*	86*	17	0.1	13	0.2
CCCNS(=O)(=O)c1ccc(OCC(=O)N2CCC(C(=O)OCC)CC2)cc1	21	-5	31*	1.1	-7	0.8
CS(=O)(=O)N1CCC(C(=O)N2CCc3ccccc3C2)CC1	-23	95*	3	0.1	1	1.2
CCC1(C)N=c2c(c(=O)n(C)c(=O)n2C)=NO1 (stereo not given)	-12	-14	-4	1.1	-1	1.1
Nc1cc2c([N+](=O)[O-])cccc2o1	14	-11	14	1.1	-6	0.9
COCCn1c(SCc2csc(-c3ccccc3)n2)nc2ccccc21	nt	nt	30*	nt	-1	nt
O=C(c1ccccc1)N1CCC(c2nc3c(nnn3Cc3ccccc3Cl)c(=O)[nH]2)CC1	63*	40	3	0.6	2	0.4
CC(C(=O)c1ccccc1)n1cnc2ccccc2c1=O (stereo not given)	38	35	12	0.7	8	0.6
CS(=O)(=O)N1CCCC(C(=O)NCCCN2CCC(Cc3ccccc3)CC2)C1 (stereo not given)	-8	-8	-10	1.1	6	1.1
CC(=O)Oc1ccc(-c2nc(-c3cccnc3)no2)cc1	86*	95*	0	0.1	-6	0.1
CCCc1cc(=O)[nH]c(SCC(=O)N(C)C2CCS(=O)(=O)C2)n1 (stereo not given)	1	45	11	0.5	1	1
Cc1ccc(S(=O)(=O)NCC(=O)Nc2ccc(C(F)(F)F)cc2)cc1	9	24	3	0.8	7	0.9
Cc1onc(-c2ccccc2Cl)c1C(=O)Nc1ccccc1N1CCOCC1	69*	61*	12	0.4	-5	0.3
CCCc1cc(N2CCCC(C(=O)NCC)C2)n2ncnc2n1 (stereo not given)	4	-1	2	1	2	1
C=C(C)C1CC=C(CN2CCC(C(=O)OCC)CC2)CC1 (stereo not given)	-13	42	15	0.6	78*	1.1
COc1ccccc1CCNC(=O)C1CCCO1 (stereo not given)	-17	-4	19	1	1	1.2
COc1cc(/C=C(\C#N)c2nc3ccc(C)cc3[nH]2)c([N+](=O)[O-])cc1OC	37	31	8	0.7	1	0.6
Fc1ccc(-c2csc3ncnc(Nc4ccc(N5CCOCC5)cc4)c23)cc1	27	35	3	0.7	-1	0.7
O=C(Cn1cnc2ccccc21)Nc1cc(C(F)(F)F)ccc1N1CCOCC1	29	22	-6	0.8	-7	0.7
O=C(N/N=C/c1cccc(F)c1)c1cc(-c2ccco2)nc2ccccc12	18	9	-2	0.9	-3	0.8
O=C(CCCCn1c(=O)[nH]c2ccsc2c1=O)NCc1cccnc1	nt	nt	10	nt	3	nt

High-throughput results from PubChem BioAssay.
